VLA-4 inh: inhibition in a human VLA-4 binding assay | P13612 | VLA-4 expressing cells, ligand binding flow cytometry | inhibition, % (about 7 µM as worked out from the volumes in the protocol) | 0.2% of 330,000 active; in the data active = inhibition above about 50%
RPL19A TOR yeast: modulators of TOR pathway RPL19A-GFP in S. cerevisiae. S. cerevisiae RPL19A-GFP strain, flow cytometry, 3 h; stronger effect = lower value. percent response vs DMSO, % at 10 µM. 0.3% of 330,000 active. AID 2025;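 active = percent response vs DMSO below 50%; inconclusive = fewer than 70 events counted for the yeast strain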;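 also: median channel GFP fluorescence of the barcoded RPL19A-GFP strain; ratio of sample median GFP to plate DMSO average so 100% = DMSO; lower means less RPL19A-GFP as with rapamycin TOR inhibition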
LAP4-GFP MLPCN: yeast TOR pathway LAP4-GFP modulation; S. cerevisiae LAP4-GFP multiplex, flow cytometry GFP, 3 h; median GFP as percent of DMSO wells; GFP response vs DMSO, % at 10 µM; 0.34% of 320,000 active; AID 2023;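 active = GFP response vs DMSO above a set limit, about the screen mean plus 3 SD, cut at about 150% in these data; inconclusive = under 70 cell events counted for the yeast strain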
CIT2-GFP yeast: modulators of TOR pathway CIT2-GFP in S. cerevisiae; S. cerevisiae CIT2-GFP strain, flow cytometry, 3 h; 100 means same as DMSO wells; GFP response vs DMSO, % at 10 µM; 0.065% of 320,000 active;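 active = GFP response relative to DMSO above a set limit, near the screen mean plus 3 SD, cut at about 150% in these data; inconclusive = Fewer than 70 cells measured for a yeast strain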;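 also: ratio of well median GFP fluorescence to mean of DMSO wells on the plate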
MEP2 TOR yeast: yeast TOR pathway MEP2-GFP modulation. S. cerevisiae MEP2-GFP strain, flow cytometry GFP, 3 h; 100% = DMSO control level. GFP response vs DMSO, % at 10 µM. 0.51% of 330,000 active;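 active = GFP response versus DMSO above a set limit, roughly screen mean plus 3 SD, cut at about 180% in these data; inconclusive = fewer than 70 cells counted for a yeast strain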;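 also: median GFP fluorescence of the barcode-gated MEP2-GFP cells per well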
AGP1-GFP MLPCN: alters AGP1-GFP fluorescence in TOR pathway yeast screen | AID 2066 | 0.02% of 320,000 active | GFP response vs DMSO, % at 10 µM | S. cerevisiae AGP1-GFP multiplex flow cytometry, 3 h; GFP as percent of DMSO wells;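 active = GFP response relative to DMSO above a set limit, near screen average plus 3 SD, cut at about 150% in these data; inconclusive = fewer than 70 cells counted for the yeast strain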;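 also: median GFP channel fluorescence of the gated AGP1 strain per well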
Starred values were filed as active, the others as inactive; ? = inconclusive; [ ] = another dose, or the depositor's remark. Rows were chosen to be rich in hits. Some 1.1% of all compounds tested hit in one or more screens of this group.

SMILES	VLA-4 inh	RPL19A TOR yeast	LAP4-GFP MLPCN	CIT2-GFP yeast	MEP2 TOR yeast	AGP1-GFP MLPCN
CN(CC(=O)NCCc1ccc(Cl)cc1)S(=O)(=O)c1cccs1	8.6	19.6*[may fluoresce violet]	?	?	?	?
O=C(CSc1nnc(C2COc3ccccc3O2)o1)N1CCCC1 (configuration not stated)	3.4	73.7	172.5*	146.5	445.2*	157.8*
COc1ccc(-c2cc(=O)n(-c3nc4ccccc4[nH]3)[nH]2)cc1	3.4	80.5	181.1*	88.2	102.2	78.3
C[C@@H]1CN([C@@H](C)CO)C(=O)Cc2cc(NC(=O)C3CCCCC3)ccc2O[C@H]1CN(C)S(=O)(=O)c1ccccc1	-21.1	100.0	98.9	106.6	99.2	107.6
O=C(NC(=S)NCCN1CCOCC1)c1cccc(Cl)c1	24.4	24.4*[may fluoresce violet]	109.2	?	217.8*[may fluoresce violet]	?
O=c1ccc(-c2ccccc2)nn1Cc1ccccc1	5.2	100.0	102.6	93.9	101.5	96.8
CC[C@@]1(C(=O)OC)N[C@H](CN(C)S(=O)(=O)c2ccccc2)[C@@H]2C(=O)N(Cc3ccccc3)C(=O)[C@@H]21	-36.5	93.3	89.3	96.4	87.2	94.8
O=C(O)c1ccc(NNC(=S)Nc2cc(C(F)(F)F)ccc2Cl)cc1	-2.2	101.7	97.4	93.7	98.3	90.1
COc1ccc(S(=O)(=O)N(C)C[C@H]2Oc3c(NC(=O)Nc4c(C)noc4C)cccc3C(=O)N([C@@H](C)CO)C[C@H]2C)cc1	0.3	91.0	92.5	94.1	84.7	94.2
Cc1ccc(C(=O)N2CCN(c3ccccc3F)CC2)cc1NC1=NC2CS(=O)(=O)CC2S1 (configuration not stated)	13.1	40.4*[may fluoresce violet]	117.8	?	256.5*[may fluoresce violet]	?
COc1ccc(CN2CCN(Cc3ccc4cc(F)ccc4n3)CC2CCO)c(C)c1C (configuration not stated)	12.0	101.0	90.2	96.8	99.8	98.3
O=C(Nc1ccc(Cn2nnc3ccccc32)cc1)c1ccco1	13.2	14.4*[may fluoresce violet]	77.5	?	293.8*[may fluoresce violet]	?
O=c1c2ccccc2n(CC(O)CN2CCOCC2)c2ccccc12 (configuration not stated)	5.8	36.3*[may fluoresce violet]	57.9	?	?	?
COC(=O)CCC(=O)OC1(C)C(=O)C=C2C=C(c3ccsc3)OC=C2C1=O (configuration not stated)	-13.6	101.6	93.9	86.8	104.1	93.7
O=C1CNC(=S)N1Cc1ccc(F)cc1	13.5	45.3*[may fluoresce violet]	112.6	?	358.7*[may fluoresce violet]	?
COCCNC(=O)c1cn(C)c2ccc(S(=O)(=O)N3CCCCC3)cc2c1=O	8.7	101.4	101.5	100.5	101.0	103.7
CCOC(=O)CNC(=O)N(CCOC)CC1CCCN(C2Cc3ccccc3C2)C1 (configuration not stated)	4.9	103.5	83.8	98.0	104.3	140.2
COC(=O)c1ccc(CS(=O)(=O)c2ccc(F)cc2)o1	1.9	66.5	151.8*	149.4	535.9*	142.2
Cc1nc(C(=O)NNC(=O)c2c(-c3c(Cl)cccc3Cl)noc2C)cs1	-8.1	98.2	97.9	92.7	99.5	99.0
COc1ccc(CC(NC(C)=O)C(=O)NC2CCN(C(=O)C3CCCCC3)CC2)cc1OC (configuration not stated)	-1.1	99.9	90.3	101.3	102.1	103.2
COc1ccc(C2(c3ccc(OC)cc3)NC(=O)N(CC(=O)Nc3ccccc3C(F)(F)F)C2=O)cc1	5.9	102.6	93.9	91.6	101.7	97.4
Cc1ccc(C(=O)N/N=C(\CC(C)C)c2ccccc2)cc1	0.4	98.4	89.5	106.8	101.3	96.9
CCC(C)(C)n1nnnc1C(c1ccc(O)c(OC)c1)N1CCc2ccccc2C1 (configuration not stated)	15.6	90.0	106.3	151.9*	102.5	119.6
N#C/C(=C\c1c(N2CCOCC2)nc2ccccn2c1=O)C(=O)NC1CCS(=O)(=O)C1 (configuration not stated)	-6.8	55.4	99.8	?	597.6*[may fluoresce violet]	22.8
CCOC(=O)c1cc2c(=O)n3ccccc3nc2n(CCOC)c1=NC(=O)C(C)(C)C	-24.7	56.5	116.7	114.3	330.6*	111.4
O=C(C1CC1)N1CCc2cc(Br)cc(S(=O)(=O)NCCN3CCOCC3)c21	11.8	97.2	99.2	94.0	104.9	96.8
CCc1noc(C)c1C(=O)Nc1nc2c(C)cccc2s1	2.6	93.0	150.0	77.5	98.3	94.8
CCC(C)NCCCCOc1ccc(Cl)cc1C (configuration not stated)	0.5	100.5	88.0	102.4	87.4	98.1
CC(C)c1ccc(OCC(=O)NNC(=S)NC(=O)C2CC2)cc1	16.8	108.2	154.1*[may fluoresce green]	101.5	116.5	112.7

Compound activity: PubChem BioAssay, NMMLSC
